From PubChem BioAssay (NCI) come the findings set out here.

“And” between values parts separate entries of the source, which are not always exact repeats. Equal values may be shown once. The panel holds about 83,000 compounds, 20% with a hit somewhere; the sample as a whole holds those more often.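 Step 1: grow cells in 96-well plates. Step 2: add test compound at a single concentration. Step 3: incubate 48 h. Step 4: record percent growth.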 The source made the active and inactive calls. How the source made its calls: active means growth percent below 10; inactive means the rest.

This test relates to MDA-MB-468 breast. Put plainly: NCI-60 one-dose screen, 48 h (100 = growth as untreated, 0 = no growth, -100 = all killed). The conditions noted are these: 10 µM unless noted.
On to `O=C(COc1ccc(-c2nc3ccccc3[nH]2)cc1)N=Nc1c(O)[nH]c2ccc(Cl)cc12`, for which the growth is 89.7% (inactive).

`CC(=O)c1cc2c(o1)C(=O)c1ccccc1C2=O`: the growth is -40% (active).

In the case of `C[C@H](C(=O)N[C@@H](Cc1ccc(-c2ccccc2)cc1)C(=O)NC1CC(C)(C)NC(C)(C)C1)c1ccc(-c2ccccc2)c(F)c1`, the growth is -65.9% (active).

Turning to `O=C(CCc1nnc2sc(-c3ccccc3)nn12)c1nc2ccccc2[nH]1`, the growth was 87.3% (inactive).

Turning to `CN1CCN(Cc2ccc(NC(=O)c3cncc(C#Cc4cnc5ccc(N6CCSCC6)nn45)c3)cc2C(F)(F)F)CC1`, the growth is -74.2% (active).

Consider `Oc1ccc(-c2nc3ccc4[nH]ncc4c3c3c2CCCC3)c(F)c1`, for which the growth was 18.2% (inactive).

`CN(C)CCCC1(c2ccc(F)cc2)OCc2cc(-c3ccc4cc[nH]c4c3)ccc21` (stereo not given): the growth was -27.1% (active).

Regarding `Brc1cc(-c2cc(-c3ccc4c(c3)OC=CO4)[nH]n2)cs1`, the growth was 30% (inactive).

As to `CCOC(=O)C(=O)C=P(c1ccccc1)(c1ccccc1)c1ccccc1`, the growth is 114% (inactive).

With `CCOC(=O)C(=CNc1cnc(Nc2ccc(N3CCOCC3)cc2)nc1Oc1ccc(OC)cc1)C(=O)OCC`, the growth was 61.5% (inactive).

As to `C#CCOc1cccc(/C(N)=N/C(N)=N/c2nc3ccccc3s2)c1`, the growth was 76.4% (inactive).

For `CCn1c2ccc(/C=N/OCCCN(C)C)cc2c2cc(/C=N/OCCCN(C)C)ccc21`, the growth was -66.6% (active).

Consider `C/C(Cc1ccc(Cl)cc1)=C(/c1ccccc1)c1ccc(OCCN)cc1`, for which the growth is 97.2% (inactive).

`COc1ccc(C(=O)/C=C/c2cc3c(c(OC)c2)OCC(=O)N3)cc1`: the growth is 42.3% (inactive).

`N#Cc1ncc(-c2ccc(C(F)(F)F)cc2)c(NC2CCCCCC2)n1`: the growth was -8.28% (active).

For the compound `O=c1c2ccccc2c(Br)c(Br)c2ccccc12`, the growth is 8.15% (active).

Take `C=CCN(/C=C1/C(=O)O[C@H](COC)[C@@]2(C)C1=C(O)C(=O)C1=C2[C@H](OC(C)=O)C[C@]2(C)C(=O)CC[C@@H]12)CC=C`: the growth is -32.2% (active).

On to `COc1ccc(C(=O)/C(=N/Nc2ccccc2)c2ccc(OC)cc2)cc1`, for which the growth was 106% (inactive).

Take `CN1CCN(c2ccc(-c3cnc4c(-c5csc6ccccc56)cnn4c3)cc2)CC1`: the growth is -26.8% (active).

Consider `Cc1cc(C(=O)Nc2ccc3cc(CN4CCOCC4)ccc3n2)c(C)n1-c1ccccc1`, for which the growth was 26.7% (inactive).

Take `N#Cc1c(N)nnn1Cc1cc(=O)oc2ccc(O)cc12`: the growth was 101% (inactive).

In the case of `Cc1[nH]n(C(N)=S)c(=O)c1N=Nc1ccc(F)c(Cl)c1`, the growth is 154% (inactive).

Take `ClC1=C2NC=NC2n2c(nnc2-c2ccc(Cl)cc2)N1` (stereo not given): the growth was 91.6% (inactive).

Consider `O=C(/C=C/c1ccc(Br)cc1)c1ccccc1`, for which the growth was 96.3% (inactive).

Regarding `Cc1cc(C(=O)CCCC(=O)c2cc(C)c(O)c(C)c2)cc(C)c1O`, the growth was -3.17% (active).

With `Cc1ccc(-c2nc3nc(-c4ccc(F)cc4)nc(N4CCNCC4)c3o2)cc1`, the growth is 54.3% (inactive).

With `CN1CCN(Cc2ccc(NC(=O)c3cncc(C#Cc4cnc(N)c5ncccc45)c3)cc2Cl)CC1`, the growth was 85.4% (inactive).

On to `C=C(CN=[N+]=[N-])[C@@H]1CC[C@]2(C)[C@H](CC[C@@H]3[C@H]4[C@H]5OC(=O)[C@@]4(CCC5(C)C)CC[C@]32C)[C@@]1(C)CCC#N`, for which the growth was 72.3% [100 µM] (inactive).

On to `NC1=NC(c2ccccc2OS(=O)(=O)c2ccc(Br)cc2)n2c(nc3ccccc32)N1` (stereo not given), for which the growth was 104% (inactive).

As for `C#CC#CC#CC#CC#CC#CC#CC#CC[C@@H]1OC[C@@H](COC(=O)O[C@@H](C(=O)O[C@H]2C[C@@]3(O)[C@@H](OC(=O)c4ccccc4)[C@@H]4[C@]5(OC(C)=O)CO[C@@H]5C[C@H](O)[C@@]4(C)C(=O)[C@H](OC(C)=O)C(=C2C)C3(C)C)[C@@H](NC(=O)c2ccccc2)c2ccccc2)O1`, the growth was -4.7% (active).

As to `NCCCN1CCCC1=O`, the growth is 116% (inactive).

Turning to `CCOC(=O)c1ccc(C(C)(C)C)cc1`, the growth is 107% (inactive).

Consider `O=C(OCc1nc2nc(Cl)nc(N3CCOCC3)c2[nH]1)n1ccnc1`, for which the growth was -26.9% (active).

Take `COc1ccc2nc(Cl)c(/C=C/C(=O)c3ccc(NC(=O)CSc4nnc(-c5ccc(Cl)c(Cl)c5)n4-c4ccccc4)cc3)cc2c1`: the growth was 98.2% (inactive).

Turning to `Cn1c2ccccc2c2c3c(c4c5cccnc5[nH]c4c21)C(=O)N(O)C3=O`, the growth is 0.0154% (active).

For `Cc1cc(C)c2c(-c3nnc(N)s3)cc(=O)oc2c1`, the growth is 104% (inactive).

On to `O=C(O)CC1Sc2ccccc2NC1=O` (stereo not given), for which the growth is 163% (inactive).

For `Clc1ccc(/C=C/c2ccc3ccccc3n2)cc1`, the growth was -11.4% (active) and 73.5% (inactive) and 80.5% (inactive).

Consider `Cc1ccc(NCCNCC(O)CO)c2c(=O)c3ccccc3sc12` (stereo not given), for which the growth was -46.4% (active).

On to `CCN(CC)CCn1c2ccc(O)cc2c2sc3cc(O)ccc3c(=O)c21`, for which the growth was 47.8% (inactive).
